“And” between values parts separate entries of the source, which are not always exact repeats. Identical values can stand only once. Results filed as inconclusive are left out. Where a call stands in place of a potency, no number is given. The source made the active and inactive calls. Unless noted, calls come from the whole dose curve; as a rule, active = well fitted curve in the direction sought with a large enough effect; inconclusive = small, poorly fitted or top-dose-only effect, or another doubt; inactive = no such curve, though single readings can be large; an effect the other way counts as inactive or inconclusive. Non-standard residues stand in square brackets, D forms with d. Residues, ends and D or L forms follow the SMILES beside them. *: point of attachment. Nva = CCC[C@H](N)C(=O)O; Cbz = O=C(OCc1ccccc1)*
Columns and labels:
[1] = target: Calcium and integrin-binding protein 1 (Homo sapiens) (UniProt Q99828); assay: Primary qHTS for Identification of Calcium Integrin Binding Protein 1 (CIB1) Competitor (AID 1508620);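 note: GST tagged CIB1 binding a fluorescein labelled alphaIIb integrin peptide tracer; top concentration of the series differs between compounds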
Procedure, shortened: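 Fluorescence polarization competition: CIB1-GST (1 uM final) preincubated with compound 15 min at room temperature, then FITC-labeled alphaIIb peptide (100 nM final) added for another 15 min. Polarization read at Ex 480/Em 540.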

[2] = Primary qHTS for small molecule stabilizers of the endoplasmic reticulum resident proteome: Secreted ER Calcium Modulated Protein (SERCaMP) assay (AID 1508630)
Procedure, shortened: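 GLuc-SERCaMP-expressing SH-SY5Y cells, pretreated 16 h with compound, are challenged with thapsigargin to empty ER calcium stores; after 4 h, coelenterazine is added directly to the medium and luminescence is imaged.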

[3] = target: Cytochrome P450 2D6 (Homo sapiens) (UniProt P10635); assay: Cytochrome P450 family 2 subfamily D member 6 (CYP2D6) small molecule antagonists: luciferase biochemical (cell-free) qHTS assay (AID 1645840; active = well fitted curve in the direction sought with a large enough effect in the repeat runs; an effect the other way counts as inactive or inconclusive; note: nearly all actives have a fitted effect of over 55% in size; note: potency is the fitted concentration of half-maximal effect)
Procedure, shortened: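 P450-Glo luminescent screen: recombinant CYP2D6 enzyme–proluciferin substrate mix preincubated with compound 10 min at room temperature, then NADPH regeneration added for 1 h at room temperature. Detection reagent added for 20 min; luciferin light read as relative luminescence units.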

[4] = target: Cytochrome P450 2C9 (Homo sapiens) (UniProt P11712); assay: Cytochrome P450 family 2 subfamily C member 9 (CYP2C9) small molecule antagonists: luciferase biochemical (cell-free) qHTS assay (AID 1645842; active = well fitted curve in the direction sought with a large enough effect in the repeat runs; an effect the other way counts as inactive or inconclusive; note: nearly all actives have a fitted effect of over 55% in size; note: potency is the fitted concentration of half-maximal effect)
Procedure, shortened: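 Luminescence, after 20 min with luciferin detection reagent, reflected CYP2C9 turnover during a 1 h NADPH-driven reaction at 37C. Enzyme-substrate mix contained 0.4% bovine serum albumin and was preincubated with compound 10 min at room temperature.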

[5] = Primary qHTS for inhibitors of nuclear receptor binding SET domain protein 2 (NSD2) in an isogenic RCH-ACV NSD2 p.E1099K mutant (9B) (AID 1645876); note: nearly all actives have a fitted effect of over 70% in size; note: potency is the fitted concentration of half-maximal effect
[6] = Primary qHTS for inhibitors of nuclear receptor binding SET domain protein 2 (NSD2) in an RCH-ACV wild type WT cells (2C) (AID 1645877); note: nearly all actives have a fitted effect of over 70% in size; note: potency is the fitted concentration of half-maximal effect
[7] = target: Catechol O-methyltransferase (Homo sapiens) (UniProt P21964); assay: Confirmatory Screen for Target Class Profiling of Small Molecule Inhibitors of Methyltransferases (AID 1745852; calls by dose curve; note: potency is the fitted concentration of half-maximal effect); details: MTase-Glo luminescence, SAH detection, recombinant enzyme; measured here: COMT max response; stronger effect = lower value
[8] = target: Guanidinoacetate N-methyltransferase (Homo sapiens) (UniProt Q14353); assay: as above; details: activity change, negative = inhibition: at 57.3 µM (top of the series)
[9] = target: N-terminal Xaa-Pro-Lys N-methyltransferase 1 (Homo sapiens) (UniProt Q9BV86); assay: Confirmatory qHTS for Inhibitors of N-terminal methyltransferase 1 (NTMT1): MTaseGlo Assay (AID 1645874); details: NTMT1 enzyme, MTase-Glo SAH luminescence; note: potency is the fitted concentration of half-maximal effect; nearly all actives have a fitted effect of over 65% in size
Procedure, shortened: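 Preincubation of NTMT1 (125 nM) plus SAM (100 uM) with test compounds lasted 15 min; methylation of 1 uM SPKRIA then proceeded 30 min in the dark at room temperature. Luciferase signal reported SAH produced.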

Chain of Cytochrome P450 2C9 (Homo sapiens) (P11712 whole entry, looked up): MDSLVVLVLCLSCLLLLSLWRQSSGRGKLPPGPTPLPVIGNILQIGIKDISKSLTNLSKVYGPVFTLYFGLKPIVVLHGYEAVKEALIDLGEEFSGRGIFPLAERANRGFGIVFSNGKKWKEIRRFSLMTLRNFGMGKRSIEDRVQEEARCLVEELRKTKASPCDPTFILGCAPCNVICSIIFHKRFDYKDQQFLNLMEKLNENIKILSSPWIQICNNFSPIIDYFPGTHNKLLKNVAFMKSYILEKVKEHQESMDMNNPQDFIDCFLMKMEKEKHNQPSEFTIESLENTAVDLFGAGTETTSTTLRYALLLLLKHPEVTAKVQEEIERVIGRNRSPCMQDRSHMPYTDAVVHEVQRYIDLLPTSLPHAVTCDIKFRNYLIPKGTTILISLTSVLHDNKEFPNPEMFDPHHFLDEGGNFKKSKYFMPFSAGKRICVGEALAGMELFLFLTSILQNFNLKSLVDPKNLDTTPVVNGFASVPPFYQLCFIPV
Chain of Cytochrome P450 2D6 (Homo sapiens) (P10635 whole entry, looked up): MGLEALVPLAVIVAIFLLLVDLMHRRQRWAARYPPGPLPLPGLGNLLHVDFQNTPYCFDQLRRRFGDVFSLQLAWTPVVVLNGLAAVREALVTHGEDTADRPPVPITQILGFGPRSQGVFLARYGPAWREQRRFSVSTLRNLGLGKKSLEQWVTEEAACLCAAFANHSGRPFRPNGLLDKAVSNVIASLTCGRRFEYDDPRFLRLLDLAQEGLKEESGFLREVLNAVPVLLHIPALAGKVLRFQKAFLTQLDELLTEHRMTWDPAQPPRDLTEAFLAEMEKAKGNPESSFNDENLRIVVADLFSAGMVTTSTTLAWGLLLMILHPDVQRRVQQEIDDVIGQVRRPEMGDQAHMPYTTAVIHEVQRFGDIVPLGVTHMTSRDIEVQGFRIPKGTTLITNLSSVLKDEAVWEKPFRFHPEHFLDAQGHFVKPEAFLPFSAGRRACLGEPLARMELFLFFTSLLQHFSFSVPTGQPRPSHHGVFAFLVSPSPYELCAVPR
Chain of Calcium and integrin-binding protein 1 (Homo sapiens) (Q99828 whole entry, looked up): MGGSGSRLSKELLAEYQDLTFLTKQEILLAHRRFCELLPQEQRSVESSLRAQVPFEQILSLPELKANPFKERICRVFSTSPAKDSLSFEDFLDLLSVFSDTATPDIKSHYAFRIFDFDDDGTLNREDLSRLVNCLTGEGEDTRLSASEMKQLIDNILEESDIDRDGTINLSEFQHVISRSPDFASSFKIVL
Chain of N-terminal Xaa-Pro-Lys N-methyltransferase 1 (Homo sapiens) (Q9BV86 whole entry, looked up): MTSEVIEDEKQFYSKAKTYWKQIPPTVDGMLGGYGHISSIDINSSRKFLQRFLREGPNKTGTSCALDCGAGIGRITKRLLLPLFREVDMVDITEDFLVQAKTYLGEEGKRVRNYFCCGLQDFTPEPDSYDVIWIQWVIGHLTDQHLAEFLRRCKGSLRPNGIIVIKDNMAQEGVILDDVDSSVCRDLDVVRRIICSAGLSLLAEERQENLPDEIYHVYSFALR
Chain of Catechol O-methyltransferase (Homo sapiens) (P21964 whole entry, looked up): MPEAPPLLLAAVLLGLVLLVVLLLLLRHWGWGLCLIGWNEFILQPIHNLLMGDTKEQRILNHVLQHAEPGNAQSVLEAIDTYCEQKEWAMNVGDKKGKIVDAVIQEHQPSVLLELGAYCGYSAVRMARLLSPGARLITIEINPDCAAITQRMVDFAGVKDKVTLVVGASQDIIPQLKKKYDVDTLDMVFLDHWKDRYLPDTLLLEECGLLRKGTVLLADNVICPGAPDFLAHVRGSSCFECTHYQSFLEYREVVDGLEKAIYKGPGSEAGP

Structure (SMILES): Cn1cnc2c(F)c(Nc3ccc(Br)cc3F)c(C(=O)NOCCO)cc21
- Potency [1]: inactive
- outcome [2]: inactive
- Potency [3]: inactive
- Potency [4]: 9.52 µM (active)

Structure (SMILES): COc1ccc(C=Cc2cc(OC)c(OC)c(OC)c2)cc1NC(=O)[C@H](N)CO
- Potency [1]: inactive
- outcome [2]: inactive
- Potency [5]: 118 nM (active)
- Potency [6]: 0.118 µM (active)

Structure (SMILES): CN(C)CC(=O)N1CCC(c2ccc(NC(=O)c3ncc(C#N)[nH]3)c(C3=CCCCC3)c2)CC1
- Potency [1]: inactive
- outcome [2]: inactive
- Potency [3]: inactive
- Potency [4]: inactive
- Potency [5]: 5.8 µM (active) and 11.8 µM (active)
- Potency [6]: 10.3 µM (active) and 9.34 µM (active)

Structure (SMILES): CCOC(=O)N1CCN([N+]([O-])=NOc2ccc([N+](=O)[O-])cc2C#N)CC1
- Potency [1]: inactive
- outcome [2]: inactive
- Potency [3]: inactive

Structure (SMILES): N#Cc1c(NC(=O)c2cccc3ccccc23)sc2c1CCCC2
- Potency [1]: inactive
- outcome [2]: inactive
- Potency [5]: 263 nM (active)

Structure (SMILES): C[C@@H]1[C@H](C)CC[C@]2(C(=O)O)CC[C@]3(C)C(=CC[C@@H]4[C@@]5(C)C[C@@H](O)[C@H](O)[C@@](C)(CO)[C@H]5CC[C@]43C)[C@@H]12
- Potency [1]: inactive
- outcome [2]: inactive

Structure (SMILES): C=CCNc1c(O)cc2c(O)c1C[C@@H](C)C[C@H](OC)[C@@H](O)[C@@H](C)C=C(C)[C@H](OC(N)=O)[C@@H](OC)C=CC=C(C)C(=O)N2
- Potency [1]: inactive
- outcome [2]: inactive

Structure (SMILES): CCNC(=O)c1cc2c(-c3cc(OCCN4CCCC4)c(Cl)cc3Cl)nc(N)nc2s1
- Potency [1]: inactive
- outcome [2]: inactive
- Potency [5]: 512 nM (active)
- Potency [6]: 0.512 µM (active)

Structure (SMILES): CC(C)(N)c1ccc(-c2nc3ccccc3nc2-c2ccccc2)cc1
- Potency [1]: inactive
- outcome [2]: inactive
- Potency [3]: 15.1 µM (active)
- Potency [4]: 13.5 µM (active)
- Potency [5]: 16300 nM (active)
- Potency [6]: 20.5 µM (active)

Structure (SMILES): CCC[C@@H](C=O)NC(=O)[C@H](CC(C)C)NC(=O)[C@H](CC(C)C)NC(=O)OCc1ccccc1 (Cbz-Leu-Leu-[Nva]-aldehyde)
- Potency [1]: inactive
- outcome [2]: inactive
- Potency [5]: 2090 nM (active)

Structure (SMILES): O=C(CCCCCCC(=O)Nc1cccnc1)NO
- Potency [1]: inactive
- outcome [2]: inactive
- Potency [5]: 4170 nM (active)
- Potency [6]: 3.32 µM (active)

Structure (SMILES): COc1cc2c(Nc3ccc(Cl)c(Cl)c3F)ncnc2cc1OCC1C[C@@H]2CN(C)C[C@H]2C1
- Potency [1]: inactive
- outcome [2]: inactive
- activity [7]: -71.6%
- Potency [8]: 21.5 µM (active)

Structure (SMILES): CC(C)(C)c1nc2c3cc[nH]c(=O)c3c3cc(F)ccc3c2[nH]1
- Potency [1]: inactive
- outcome [2]: inactive
- Potency [5]: 662 nM (active)

Structure (SMILES): CCc1c(O)cc(O)c(C(=O)c2ccc(OCCN3CCOCC3)c(OC)c2)c1CC(=O)N(CCOC)CCOC
- Potency [1]: inactive
- outcome [2]: inactive
- Potency [3]: inactive
- Potency [5]: 372 nM (active)
- Potency [6]: 0.148 µM (active)

Structure (SMILES): COc1cc(C)c(Sc2cnc(NC(=O)c3ccc(CNC(C)C(C)(C)C)cc3)s2)cc1C(=O)N1CCN(C(C)=O)CC1 (stereo unspecified)
- Potency [1]: inactive
- outcome [2]: inactive
- Potency [5]: 7420 nM (active)
- Potency [6]: 4.68 µM (active)

Structure (SMILES): COc1cc([C@@H]2c3cc4c(cc3[C@H](O)[C@H]3COC(=O)[C@@H]23)OCO4)cc(OC)c1OC
- Potency [1]: inactive
- outcome [2]: inactive
- Potency [5]: 662 nM (active)

Structure (SMILES): c1cc(CN2CCCNCCNCCCNCC2)ccc1CN1CCCNCCNCCCNCC1
- Potency [1]: inactive
- outcome [2]: inactive
- Potency [6]: inactive

Structure (SMILES): COc1cc(C(=O)NC2CCN(C)CC2)ccc1Nc1ncc2c(n1)N(C1CCCC1)CCC(=O)N2C(C)C
- Potency [1]: inactive
- outcome [2]: inactive
- Potency [5]: 13200 nM (active)
- Potency [6]: 10.5 µM (active)

Structure (SMILES): Cc1noc(-c2ccc(CSCCC(=O)O)cc2)c1NC(=O)OC(C)c1ccccc1Cl (stereo unspecified)
- Potency [1]: inactive
- outcome [2]: inactive
- Potency [3]: inactive
- Potency [4]: 12 µM (active)
- Potency [5]: inactive

Structure (SMILES): CCCCCCCCCCCCCCCC(=O)OC[C@@H](NC(=O)C(Cl)Cl)[C@H](O)c1ccc([N+](=O)[O-])cc1
- Potency [1]: inactive
- outcome [2]: inactive
- Potency [3]: inactive
- Potency [4]: 3.01 µM (active)

Structure (SMILES): CN1C(C(=O)Nc2ccccn2)=C(O)c2sc(Cl)cc2S1(=O)=O
- Potency [1]: inactive
- outcome [2]: inactive
- Potency [5]: inactive
- Potency [6]: inactive

Structure (SMILES): O=C(Nc1cc2cc[nH]c2cn1)c1ccccc1
- Potency [9]: 6.31 µM (active)

Reference: PubChem BioAssay (NCATS)
